Experimental data: PubChem BioAssay
Unmarked numbers belong to inactive results.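 Rule for the calls: active = RAM network inhibition above 8.4% in each of two replicates, 3 SD over the compound average; inconclusive = above 8.4% inhibition in only one replicate; inactive = 8.4% inhibition or less in each replicate.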

Test: RAM signaling pathway blockade in yeast – S. cerevisiae, Pdr1DBD-CYC8 efflux-inhibited sensitized strain, primary screen (AID 1298);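 note: 0% = DMSO untreated cells without growth and 100% = 10 µM 1-NA-PP1 full growth; higher means more yeast growth rescued from 5-FOA killing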
Conditions: S. cerevisiae cbk1-as DSE1-URA3 strain, 5-FOA growth OD615, 2 d; at 50 µM; hits give high values

Compound	RAM network inhibition
Cc1oc(-c2cccs2)nc1CS(=O)CC(=O)NCCc1ccccc1 (stereo not given)	7.8%
CCN(CC)C(=O)C1CCCN(C/C=C/c2ccccc2)C1 (stereo not given)	-1.53%
c1ccc(Cn2c(CSc3nnnn3-c3ccccc3)nc3ccccc32)cc1	5.11%
COc1ccc(-c2cn3c(C)c(C(=O)NC(C)(C)C)sc3n2)cc1	1.82%
C/C=C/Cn1c(N(C)Cc2ccccc2)nc2c1c(=O)[nH]c(=O)n2C	3.49%
CCC1CC(C)(C(=O)Nc2ccc(S(N)(=O)=O)cc2)OC1=O (stereo not given)	3.69%
Cc1cccn2cc(-c3ccc(F)cc3)nc12	-1.54%
CC1CCCCN1C(=O)c1ccccc1NC(=O)c1ccco1 (stereo not given)	1.7%
COCCNS(=O)(=O)c1ccc(C2CNC(=O)C2)cc1 (stereo not given)	-1.51%
COc1cccc(OCC(=O)N(Cc2nc(-c3ccc(Cl)cc3)no2)C(C)C)c1	3.59%
COC(=O)C1C(=O)c2c([nH]c(C(=O)OC3CCCC3C)c2C)CC1C (stereo not given)	3.76%
O=C(Cn1c(S(=O)(=O)Cc2ccccc2)nc2ccccc21)N1CCCCC1	3.73%
COc1ccc(Cl)cc1NC(=O)CSc1nnc(Cn2c(=O)sc3ccccc32)n1C	7.45%
Cc1cc(C)c(C)c(OCC(=O)NCCN(C)C)c1	0.26%
COC(=O)c1ccc(C2C(C(C)=O)=C(C)Nc3ncnn32)cc1 (stereo not given)	2.09%
CCOC(=O)Cn1c(=O)oc2cc(S(=O)(=O)Nc3c(C)cc(C)cc3C)ccc21	4.9%
CC(c1ccccc1)C(CC(=O)O)C(=O)NC1CCCCC1 (stereo not given)	1.1%
Cc1cc(C2N=C(N)Nc3nc4ccccc4n32)c(C)n1-c1ccccc1Cl (stereo not given)	3.79%
CCOCCn1c(SCCc2ccccc2)nc2c1c(=O)[nH]c(=O)n2C	0.11%
CSc1ccc(S(=O)(=O)N2CCN(Cc3ccc4c(c3)OCO4)CC2)cc1	6.37%

Compound	RAM network inhibition
CC(=O)N1C(C(=O)O)CSC1c1ccc(C)cc1 (stereo not given)	-1.41%
Cc1cc(=O)[nH]c(SCc2cc(Cl)ccc2OC(F)F)n1	5.32%
C=CCn1c(=NC(=O)C2CC2)sc2cc(NC(C)=O)ccc21	0.32%
O=C(O)c1ccc(-n2nnnc2SCc2ccccc2F)cc1	9.03%
O=C(O)C1(P(=O)(c2ccccc2)c2ccccc2)CCC1	3.04%
CCOC(=O)C1=C(C)NC(=O)NC1c1ccc(C)o1 (stereo not given)	2.74%
O=C1c2ccccc2-c2ncnc3c(N4CCOCC4)cc(N4CCOCC4)c1c23	-1.52%
CCCC(=O)Nc1nnc(-c2ccc(Cl)s2)o1	1.6%
O=C(COc1ccccc1)Nc1ccc(S(=O)(=O)N2CCCC2)cc1	2.76%
COc1cccc(N2CCN(C(=O)CN(C)S(=O)(=O)c3ccc4c(c3)CCC(=O)N4)CC2)c1	7.09%
CC(C)(C)c1ccc(-c2cc(N)n[nH]2)cc1	2.2%
CCCOC(=O)c1ccc(-n2nnnc2SCC(=O)N2CCCCC2)cc1	0.04%
CCOc1ccc(-c2cc(CCCC(=O)NCc3ccco3)no2)cc1	1.77%
Nc1nnc(N2CCc3ccccc32)s1	0.42%
O=C(NC1CCN(Cc2ccccc2)CC1)C1CCN(c2nnc(-n3cccc3)s2)CC1	2.35%
CCn1c(C(C)NC(=O)Cc2ccccc2)nc2ccccc21 (stereo not given)	4.91%
CC1(C)Cc2c(C#N)c(NC3CCCCC3)nc(-c3ccco3)c2CO1	0.53%
O=C(NCc1ccc(F)cc1)c1cnc2n(c1=O)CCS2	-0.84%
Cc1sc2nc(SCC(=O)N3CCCC3)[nH]c(=O)c2c1C	1.77%
CC1Cc2nc(SCC(=O)N3CCOCC3)n(-c3ccccc3)c(=O)c2S1 (stereo not given)	0.95%
